# In PubChem BioAssay (Tox21):
# Results filed as inconclusive are left out. Where a call stands in place of a potency, no number is given. A number with no mark means an inactive call. Activity calls are given as the source filed them. Calls follow the shape of the full dose curve.
# Target: 5-hydroxytryptamine receptor 2A (Homo sapiens) (UniProt P28223)
# Test: 5-hydroxytryptamine receptor 2A (HTR2A) small molecule antagonists, cell-based qHTS assay (AID 1963586); also: nearly all actives have a fitted effect of over 45% in size
# Conditions: HTR2A-CHO cells, DOI-induced calcium flux, fluorescence; series mostly up to 61.5 µM
# Excerpt: National Center for Advancing Translational Sciences [NCATS]
# Division of Preclinical Innovation [DPI]
# U.S. Environmental Protection Agency [EPA]
# National Institutes of Environmental Health Sciences [NIEHS]
# National Toxicology Program [NTP]
# U.S. Food and Drug Administration [FDA]
# The HTR2A receptor is a subtype of the 5-HT2 receptor that belongs to the serotonin receptor family and is a G protein-coupled receptor (GPCR). The HTR2A-CHO cell line stably expressing human 5-hydroxytryptamine receptor 2A (HTR2A) can be used for screening antagonists of interactions between 5-HT2 and its ligands. The HTR2A-CHO calcium flux assay is a homogeneous fluorescence-based assay for detecting the intracellular calcium level using FDSS kinetic plate reader system.
# Tox21 Assay Protocol Summary:
# HTR2A-CHO cells were dispensed at 2000 cells/3uL/well in 1536-well black-clear bottom plates using a Multidrop Dispenser. After the assay plates were incubated at a 37 C/5% CO2 incubator for 18 h, 3 uL of Dye Loading Buffer was transferred to the assay plate by a Flying Reagent Dispenser. The assay plates were incubated at 37 C for 1h. For antagonist mode, 23 nL of compounds dissolved in DMSO, positive controls or DMSO only was transferred to the assay plate by a pin tool. After 5 min incubation at room temperature, 1.5 uL of 4-Iodo-2,5-dimethoxy-alpha-methylbenzeneethanamine hydrochloride (DOI) at 4nM was added to each well. The fluorescence intensity in the plates was measured using FDSS 7000EX kinetic plate reader for 3 min at 1 sec intervals.
# Sequence of 5-hydroxytryptamine receptor 2A (Homo sapiens) (P28223 whole entry, looked up): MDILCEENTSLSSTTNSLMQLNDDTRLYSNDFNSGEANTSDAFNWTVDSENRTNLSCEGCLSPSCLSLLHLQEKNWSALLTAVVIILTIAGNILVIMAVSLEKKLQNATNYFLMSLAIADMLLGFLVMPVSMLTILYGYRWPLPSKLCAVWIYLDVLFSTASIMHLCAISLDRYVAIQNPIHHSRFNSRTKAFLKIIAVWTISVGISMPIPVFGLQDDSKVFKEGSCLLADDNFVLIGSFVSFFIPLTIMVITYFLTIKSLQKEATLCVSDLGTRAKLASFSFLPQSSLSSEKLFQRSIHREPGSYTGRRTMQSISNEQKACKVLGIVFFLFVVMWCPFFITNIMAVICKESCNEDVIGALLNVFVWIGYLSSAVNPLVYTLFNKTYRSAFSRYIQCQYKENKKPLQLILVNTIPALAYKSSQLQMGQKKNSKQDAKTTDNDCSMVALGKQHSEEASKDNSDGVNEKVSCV
Compound,Potency,"activity, negative = inhibition"
CCCCOCCOP(=O)(OCCOCCCC)OCCOCCCC,inactive,
Nc1ccccc1Cl,inactive,
OCCSSCCO,inactive,
CSc1nnc(C(C)(C)C)c(=O)n1N,inactive,
c1cc2c3c(cccc3c1)CC2,inactive,
CCCCN(CCCCO)N=O,inactive,
Cc1cnc[nH]1,inactive,
CN(C)c1nc(=O)n(C2CCCCC2)c(=O)n1C,inactive,
c1ccc(CN2CCNCC2)cc1,inactive,
ClCC(Cl)(Cl)Cl,inactive,
CC(=O)CC(c1ccc(Cl)cc1)c1c(O)c2ccccc2oc1=O (stereo not given),inactive,
OCCN(CCO)CCO,inactive,
CCC[N+](=O)[O-],inactive,
CC(C(=O)c1ccccc1)N(C)C (stereo not given),inactive,
O=C(O)C1C2CCC(O2)C1C(=O)O (stereo not given),inactive,
[Cd+2].[Cl-].[Cl-],inactive,
COC(=O)NC(=S)Nc1ccccc1NC(=S)NC(=O)OC,inactive,
Cc1cccc(C#N)c1,inactive,
O=P(O)(O)CCCl,inactive,
CCNc1nc(Cl)nc(NCC)n1,inactive,

Compound,Potency,"activity, negative = inhibition"
Brc1c(Br)c(Br)c(Br)c(Br)c1Br,,-11.3% [at 5.62 µM]
O=Cc1ccccc1,inactive,
ClC1=C(Cl)[C@]2(Cl)[C@@H]3[C@@H](Cl)[C@@H](Cl)C[C@@H]3[C@@]1(Cl)C2(Cl)Cl,inactive,
O=C(O)c1nn(Cc2ccc(Cl)cc2Cl)c2ccccc12,inactive,
CN(C)CCO,inactive,
CN(C)C(=S)SSC(=S)N(C)C,inactive,
C1CCC(NC2CCCCC2)CC1,inactive,
CCOP(=S)(OCC)Oc1cc(C)nc(C(C)C)n1,inactive,
C/C(=N\NC(=O)Nc1cc(F)cc(F)c1)c1ncccc1C(=O)O,inactive,
CCC(=O)O[C@@H]1C=C2CCC3C(CCC4(C)C3CC[C@@H]4OC(=O)CC)C2CC1 (stereo not given in full),inactive,
CNC(=O)Oc1ccccc1OC(C)C,inactive,
CC(C)NC(=O)N1CC(=O)N(c2cc(Cl)cc(Cl)c2)C1=O,inactive,
CC(C)C(C)(N)C#N (stereo not given),inactive,
N#Cc1ccncc1,inactive,
O=C(O)COc1ccccc1,inactive,
Cc1ccccc1CCl,inactive,
c1ccc2c(c1)-c1cccc3cccc-2c13,inactive,
[Cl-].[Cl-].[Cl-].[Fe+3],inactive,
c1ccoc1,inactive,
CCCCOC(=O)c1ccccc1C(=O)O,inactive,
